From PubChem BioAssay AID1159580 (chemical genetic matrix, 2015)
“And” between values parts separate entries of the source, which are not always exact repeats. Equal entries are not always repeated. Hit rate of the full screen: of about 5,500 compounds, about 2,000 (36%) were called active. About 18% were inconclusive and are not listed. Rule as the data show it: active = normalized growth mostly below about 0.91 (no sharp cut-off); inconclusive = no clear call, values can overlap the other calls; inactive = mostly above about 0.92. The list shows a part of the results.

Test: chemical genetic growth profiling, strain panel (AID 1159580);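 also: tested at 20 µM; growth read once vehicle control cultures reached saturation at 30 °C; 1 = growth at the plate median or of vehicle wells; lower values mean less growth of the strain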
Settings: growth OD

Measured: normalized growth

CC1(C)C2(Cl)C(Cl)C(Cl)C(Cl)(C(Cl)Cl)C1(Cl)C2Cl (configuration not stated)
active: S. cerevisiae deletion strains, locus YLR418C, strain cdc73, active compounds read low 0.755 | S. cerevisiae deletion strains, locus YNL307C, strain MCK1, active compounds read low 0.544 | S. cerevisiae deletion strains, locus YOR184W, strain ser1, active compounds read low 0.809 | S. cerevisiae deletion strains, locus YPR163C, strain tif3, active compounds read low 0.91
inactive: S. cerevisiae deletion strains, locus YAL013W, strain DEP1, active compounds read low 0.98 | S. cerevisiae deletion strains, locus YBR021W, strain FUR4, active compounds read low 0.985 | S. cerevisiae deletion strains, locus YBR229C, strain ROT2, active compounds read low 0.985 | S. cerevisiae deletion strains, locus YCL029C, strain bik1, active compounds read low 0.982 | S. cerevisiae deletion strains, locus YDL035C, strain GPR1, active compounds read low 0.947 | S. cerevisiae deletion strains, locus YDL074C, strain BRE1, active compounds read low 0.918 | S. cerevisiae deletion strains, locus YDL101C, strain DUN1, active compounds read low 0.982 | S. cerevisiae deletion strains, locus YDL134C, strain PPH21, active compounds read low 0.981 | S. cerevisiae deletion strains, locus YDL185W, strain tfp1, active compounds read low 0.976 | S. cerevisiae deletion strains, locus YDL192W, strain arf1, active compounds read low 0.98 | S. cerevisiae deletion strains, locus YDR101C, strain arx1, active compounds read low 0.993 | S. cerevisiae deletion strains, locus YDR150W, strain NUM1, active compounds read low 0.994 | S. cerevisiae deletion strains, locus YDR162C, strain NBP2, active compounds read low 0.968 | S. cerevisiae deletion strains, locus YDR318W, strain mcm21, active compounds read low 0.95 | S. cerevisiae deletion strains, locus YDR388W, active compounds read low 0.964 | S. cerevisiae deletion strains, locus YDR502C, strain sam2, active compounds read low 0.957 | S. cerevisiae deletion strains, locus YEL061C, strain CIN8, active compounds read low 0.992 | S. cerevisiae deletion strains, locus YER110C, active compounds read low 0.984 | S. cerevisiae deletion strains, locus YER155C, strain BEM2, active compounds read low 1 | S. cerevisiae deletion strains, locus YER167W, strain BCK2, active compounds read low 0.975 | S. cerevisiae deletion strains, locus YGL078C, strain dbp3, active compounds read low 0.982 | S. cerevisiae deletion strains, locus YGL086W, strain mad1, active compounds read low 0.962 | S. cerevisiae deletion strains, locus YGL248W, strain PDE1, active compounds read low 0.979 | S. cerevisiae deletion strains, locus YGR078C, strain PAC10, active compounds read low 0.94 | S. cerevisiae deletion strains, locus YGR135W, strain pre9, active compounds read low 0.951 | S. cerevisiae deletion strains, locus YGR229C, strain SMI1, active compounds read low 0.865 | S. cerevisiae deletion strains, locus YGR252W, strain gcn5, active compounds read low 0.956 | S. cerevisiae deletion strains, locus YHR030C, strain SLT2, active compounds read low 0.995 and 0.96 | S. cerevisiae deletion strains, locus YHR079C, strain IRE1 (second series), active compounds read low 0.975 | S. cerevisiae deletion strains, locus YHR079C, strain IRE1, active compounds read low 0.946 | S. cerevisiae deletion strains, locus YHR094C, strain hxt1, active compounds read low 0.981 | S. cerevisiae deletion strains, locus YHR129C, strain ARP1, active compounds read low 0.984 | S. cerevisiae deletion strains, locus YHR200W, strain rpn10, active compounds read low 0.979 | S. cerevisiae deletion strains, locus YIL066C, strain RNR3, active compounds read low 0.891 | S. cerevisiae deletion strains, locus YIL073C, strain SPO22, active compounds read low 0.829 | S. cerevisiae deletion strains, locus YIL125W, strain kgd1, active compounds read low 0.981 | S. cerevisiae deletion strains, locus YIR030C, strain dcg1, active compounds read low 0.978 | S. cerevisiae deletion strains, locus YJL095W, strain BCK1, active compounds read low 0.954 and 0.978 | S. cerevisiae deletion strains, locus YJL134W, strain LCB3, active compounds read low 0.991 | S. cerevisiae deletion strains, locus YJL168C, strain set2, active compounds read low 0.978 | S. cerevisiae deletion strains, locus YJL187C, strain SWE1 (second series), active compounds read low 0.983 | S. cerevisiae deletion strains, locus YJR043C, strain POL32, active compounds read low 1.01 | S. cerevisiae deletion strains, locus YJR066W, strain TOR1, active compounds read low 0.935 | S. cerevisiae deletion strains, locus YJR075W, strain HOC1, active compounds read low 0.954 | S. cerevisiae deletion strains, locus YKL009W, strain mrt4, active compounds read low 0.971 | S. cerevisiae deletion strains, locus YKL068W, active compounds read low 0.971 | S. cerevisiae deletion strains, locus YKL085W, strain MDH1 (second series), active compounds read low 0.968 | S. cerevisiae deletion strains, locus YKL085W, strain MDH1, active compounds read low 0.968 | S. cerevisiae deletion strains, locus YKL190W, strain CNB1, active compounds read low 0.989 | S. cerevisiae deletion strains, locus YKR001C, strain vps1, active compounds read low 0.932 | S. cerevisiae deletion strains, locus YLR039C, strain RIC1, active compounds read low 0.79 | S. cerevisiae deletion strains, locus YLR058C, strain SHM2, active compounds read low 0.978 | S. cerevisiae deletion strains, locus YLR102C, strain apc9, active compounds read low 0.986 | S. cerevisiae deletion strains, locus YLR113W, strain HOG1, active compounds read low 0.948 | S. cerevisiae deletion strains, locus YLR262C, strain YPT6, active compounds read low 0.768 | S. cerevisiae deletion strains, locus YLR268W, strain sec22, active compounds read low 0.956 | S. cerevisiae deletion strains, locus YLR330W, strain CHS5, active compounds read low 0.992 | S. cerevisiae deletion strains, locus YLR342W, strain FKS1 (second series), active compounds read low 0.893 | S. cerevisiae deletion strains, locus YLR371W, strain rom2, active compounds read low 0.986 | S. cerevisiae deletion strains, locus YML016C, strain PPZ1, active compounds read low 0.984 | S. cerevisiae deletion strains, locus YML032C, strain rad52, active compounds read low 0.954 | S. cerevisiae deletion strains, locus YML124C, strain tub3, active compounds read low 0.982 | S. cerevisiae deletion strains, locus YMR078C, strain ctf18, active compounds read low 0.961 | S. cerevisiae deletion strains, locus YMR223W, strain ubp8, active compounds read low 0.939 | S. cerevisiae deletion strains, locus YMR263W, strain SAP30, active compounds read low 0.993 | S. cerevisiae deletion strains, locus YMR307W, strain GAS1, active compounds read low 0.887 | S. cerevisiae deletion strains, locus YNL067W, strain RPL9B, active compounds read low 0.987 | S. cerevisiae deletion strains, locus YNL128W, strain TEP1, active compounds read low 0.993 | S. cerevisiae deletion strains, locus YNL153C, strain GIM3, active compounds read low 0.986 | S. cerevisiae deletion strains, locus YNL183C, strain NPR1, active compounds read low 0.943 | S. cerevisiae deletion strains, locus YNL233W, strain BNI4, active compounds read low 0.989 | S. cerevisiae deletion strains, locus YNL250W, strain rad50, active compounds read low 0.969 | S. cerevisiae deletion strains, locus YNL271C, strain bni1, active compounds read low 0.97 | S. cerevisiae deletion strains, locus YNL298W, strain CLA4, active compounds read low 0.971 | S. cerevisiae deletion strains, locus YNL322C, strain KRE1, active compounds read low 0.994 | S. cerevisiae deletion strains, locus YNR052C, strain pop2, active compounds read low 0.963 | S. cerevisiae deletion strains, locus YOL006C, strain TOP1, active compounds read low 0.867 | S. cerevisiae deletion strains, locus YOL012C, strain htz1 0.99 | S. cerevisiae deletion strains, locus YOL147C, strain pex11, active compounds read low 0.982 | S. cerevisiae deletion strains, locus YOR061W, strain CKA2, active compounds read low 0.994 | S. cerevisiae deletion strains, locus YOR069W, strain VPS5, active compounds read low 0.984 | S. cerevisiae deletion strains, locus YOR136W, strain idh2, active compounds read low 0.966 | S. cerevisiae deletion strains, locus YOR144C, strain elg1, active compounds read low 0.981 | S. cerevisiae deletion strains, locus YOR231W, strain MKK1, active compounds read low 0.964 | S. cerevisiae deletion strains, locus YOR316C, strain cot1, active compounds read low 0.977 | S. cerevisiae deletion strains, locus YPL055C, strain LGE1, active compounds read low 0.96 | S. cerevisiae deletion strains, locus YPL241C, strain CIN2, active compounds read low 0.993 | S. cerevisiae deletion strains, locus YPL256C, strain CLN2, active compounds read low 0.9 | S. cerevisiae deletion strains, locus YPR119W, strain clb2, active compounds read low 0.976 | S. cerevisiae deletion strains, locus YPR141C, strain kar3, active compounds read low 0.957 | S. cerevisiae deletion strains, locus YPR167C, strain met16, active compounds read low 0.974 | S. cerevisiae deletion strains, strain wtn01, active compounds read low 0.966 | S. cerevisiae strains, strain wild type, active compounds read low 0.986
